Screening data from PubChem.
hgDAF12 agonist = hgDAF-12 agonism, primary luciferase screen. activation, % at 6.8 µM. 370,000 compounds, 1.8% hits. HEK293 GAL4-hgDAF12 UAS-luciferase reporter, agonist luminescence; normalized to butyrate control;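 active = activation above a cutoff set at the mean of all screened compounds plus 3 SD, cut at about 10% in these data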
ssDAF-12 act = activates DAF-12 receptor from parasite S. stercoralis; 370,000 compounds, 1% hits; activation, % at 6.8 µM; AID 652126; HEK293 ssDAF-12/GRIP1 lit1-tk-luc reporter, luminescence; % of 3 µM dafachronic acid response;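 active = activation above the mean over all tested compounds plus 3 SD, cut at about 0.9% in these data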
DAX1 inh-1 = DAX1 (NR0B1) inhibition, primary screen. HEK293T StAR-luciferase reporter, SF-1/DAX-1 repression relief. inhibition, % at 6.8 µM. 370,000 compounds, 1.1% hits;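 active = inhibition above the mean over all tested compounds plus 3 SD, cut at about 3.6% in these data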;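 also: higher inhibition means more luminescence from relief of DAX-1 repression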
DAX1 inh-2 = NR0B1 (DAX1) inhibition. P51843. HEK293 Gal4-DAX1 luciferase reporter, luminescence. inhibition, % at 6.75 µM. 340,000 compounds, 0.99% hits. AID 504766;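 active = inhibition above the mean over all tested compounds plus 3 SD, cut at about 4.2% in these data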;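 also: inhibition shows as a rise in luminescence from relieved DAX1 repression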
Target sequence (P51843 207-470 limits assumed): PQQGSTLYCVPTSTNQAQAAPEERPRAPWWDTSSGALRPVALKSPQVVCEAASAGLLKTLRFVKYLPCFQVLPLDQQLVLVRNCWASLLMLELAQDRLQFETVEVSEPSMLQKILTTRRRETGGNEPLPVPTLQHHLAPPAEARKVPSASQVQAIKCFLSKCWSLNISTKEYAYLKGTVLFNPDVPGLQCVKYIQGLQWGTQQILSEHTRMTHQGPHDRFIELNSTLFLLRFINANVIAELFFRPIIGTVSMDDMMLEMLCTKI
hcDAF12 agonist = activates DAF-12 receptor from parasite H. contortus; HEK293 hcDAF-12 lit1-tk-luc reporter, luminescence; 0% DMSO, 100% Δ7-dafachronic acid; activation, % at 6.8 µM; 370,000 compounds, 1.4% hits;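 active = activation above the mean of all tested compounds plus 3 SD, cut at about 5.5% in these data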
LXRb hcDAF ctr = counter-screen for hcDAF-12 agonists: agonists of human LXR-beta; shares compounds with hcDAF12 agonist; HEK293 Gal4-LXR tk-luc reporter, luminescence, 24 h; normalized: DMSO 0%, positive control 100%; activation, % at 6.8 µM; 3,400 tested, under 10 active;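 active = mean percent activation of the reporter above a cutoff set as the average over tested compounds plus their standard deviation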
hcDAF12 ag = hcDAF-12 agonism, confirmation assay; shares compounds with hcDAF12 agonist; HEK293 hcDAF-12 lit1-tk-luc reporter, luminescence; % of Δ7-dafachronic acid response; activation, % at 6.8 µM; 3,400 compounds, 61% hits; AID 743032;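 active = mean activation across triplicate tests above the threshold derived from the earlier primary screen, cut at about 5.5% in these data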
Numbers stand for hits; – = inactive; · = no result shown. In the library only some 4.1% were active in any assay of this set; here they are far more common.

SMILES | hgDAF12 agonist | ssDAF-12 act | DAX1 inh-1 | DAX1 inh-2 | hcDAF12 agonist | LXRb hcDAF ctr | hcDAF12 ag
COC(=O)[C@]12C[C@H](CC(=O)N3CCOCC3)C(=O)N(CCc3ccc(OC)c(OC)c3)C1=C[C@H](C(C)C)O[C@@H]2C1CC1 | – | – | – | · | – | · | ·
O=c1[nH][nH]c(C(F)(F)F)c1C=NCc1cccs1 | – | – | – | – | – | · | ·
O=C(Nc1ccccc1)c1cn(CCBr)cn1 | – | 1.3 | – | – | 6.8 | – | –
CC(=O)C1(C(=O)Nc2cc(C)cc(C)c2)CC(c2ccccn2)=NO1 (stereo not given) | – | – | – | · | – | · | ·
COC(=O)c1ccc(OCC(=O)c2ccccc2)cc1 | 11 | 1.3 | – | – | 9.0 | – | –
C=CCNC(=S)Nc1c(C(=O)OC)[nH]c2cc(OC)ccc12 | – | – | – | – | 9.7 | – | 7.5
CSc1ccc(/C=C(\C#N)C(=O)Nc2cccc(C)c2)cc1 | – | – | – | – | – | · | ·
CCNC(=O)Nc1ccc2c(c1)C(=O)N(C)[C@H]1CC[C@H](CC(=O)N[C@H](C)c3ccccc3)O[C@@H]1CO2 | – | – | – | · | – | · | ·
Cc1[nH]c(C)c(S(=O)(=O)N2CCN(c3ccc(Cl)cc3)CC2)c1C(=O)N1CCCC1 | – | – | – | – | – | · | ·
Cc1cc(/C=N/NC(N)=S)c(C)n1-c1ccc(Cl)c(Cl)c1 | – | – | – | – | – | · | ·
COC(=O)[C@]1(CC(C)C)NC=C(C(=O)c2ccccc2)[C@@H]1c1cccc(C(F)(F)F)c1 | – | – | – | · | – | · | ·
N#C/C(=C\c1ccccc1OCC(=O)O)c1nc2ccccc2[nH]1 | – | – | – | – | 7.8 | – | –
O=S(=O)(Nc1ccn(-c2ccccc2)n1)c1ccc(Br)cc1 | – | – | – | – | 7.3 | – | –
CN(c1c2c(nc3ncnn13)CCCC2)C1CCCCC1 | – | – | – | · | – | · | ·
CCOc1ccc(S(=O)(=O)N2CCN(Cc3ccco3)CC2)cc1 | – | – | – | – | – | · | ·
Nc1cccc(-c2nc3ccccc3[nH]2)c1 | – | – | – | – | 8.0 | – | –
COc1ccccc1C(=O)NC(=S)Nc1cccnc1Cl | – | 1.2 | – | – | 8.1 | – | 19
COc1ccccc1CNC(=O)COC(=O)c1cccc(-n2cnnn2)c1 | – | – | – | – | – | · | ·
CCN(CC)CCn1c2ccccc2c2nc3ccc([N+](=O)[O-])cc3cc21 | – | 1.1 | – | · | 9.0 | – | 6.8
COc1ccc(-n2c(SCC(=O)Nc3ccc4c(c3)OCCO4)nnc2-c2ccccc2)cc1 | – | – | – | · | – | · | ·
CCN(CC)C(=O)CC[C@H]1CC[C@]2(CCCN(Cc3cccnc3)C2)O1 | – | – | – | · | – | · | ·
CC(=O)Nc1ccc(N/C=C/C(=O)c2ccccc2)cc1 | – | – | – | – | – | · | ·
CC1(C)Oc2ccc(NC(=O)C3COc4ccccc4O3)cc2O1 (stereo not given) | 12 | 1.9 | 4.4 | – | 8.9 | – | 7.6
CC(C)Sc1nc2c([nH]c3ccccc32)c(=O)n1C | – | 1.0 | – | – | 11.1 | – | 7.1
CC(C)OC(=O)[C@@H](Cc1ccccc1)N[C@H](/C=C/c1ccccc1)[C@@H](O)Cc1ccccc1 | – | – | – | · | – | · | ·
O=C(CNC(=O)c1ccccc1)OCc1nc2ccccc2s1 | – | 1.0 | – | – | 7.5 | – | 6.4
O=C(Nc1ccccc1Oc1ccccc1)c1cc([N+](=O)[O-])ccc1Cl | – | – | – | – | – | · | ·
